Reference: PubChem BioAssay AID1159580 (chemical genetic matrix, 2015)
Several values for one entry are separate records, joined by “and”; a condition that tells them apart may be missing. Equal values may be shown once. Screen size: about 5,500 compounds; about 2,000 (36%) were called active. Not shown: some 18% with an inconclusive outcome. No stated cut-off is given here; in the data, active means normalized growth mostly below about 0.91 (no sharp cut-off); inconclusive means no clear call, values can overlap the other calls; inactive means mostly above about 0.92. The list shows a part of the results. More than one record can exist for a structure, and the calls need not agree.

Test: chemical genetic growth profiling, strain panel (AID 1159580);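 further: tested at 20 µM; growth read once vehicle control cultures reached saturation at 30 °C; 1 = growth at the plate median or of vehicle wells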
Conditions: S. cerevisiae deletion strains, growth OD

Question: Which results are given for O=c1c(O)c(-c2ccc(O)c(O)c2)oc2cc(O)cc(O)c12?
Answer: normalized growth (locus YAL013W, strain DEP1, stronger effect = lower value): 0.973 (inactive) and 0.979 (inactive); normalized growth (locus YAL021C, strain ccr4, stronger effect = lower value): 0.659 (active); normalized growth (locus YAL026C, strain drs2, stronger effect = lower value): 0.782 (active); normalized growth (locus YAL030W, strain snc1, stronger effect = lower value): 0.94 (inactive); normalized growth (locus YAL040C, strain CLN3, stronger effect = lower value): 1.07 (inactive); normalized growth (locus YBL061C, strain skt5, stronger effect = lower value): 0.832 (active); normalized growth (locus YBR009C, strain hhf1, stronger effect = lower value): 0.919 (inactive); normalized growth (locus YBR021W, strain FUR4, stronger effect = lower value): 0.992 (inactive); normalized growth (locus YBR023C, strain chs3, stronger effect = lower value): 0.778 (active); normalized growth (locus YBR171W, strain sec66, stronger effect = lower value): 0.997 (inactive); normalized growth (locus YBR229C, strain ROT2, stronger effect = lower value): 0.993 (inactive); normalized growth (locus YBR231C, strain swc5, stronger effect = lower value): 0.767 (active); normalized growth (locus YBR279W, strain paf1, stronger effect = lower value): 0.848 (active); normalized growth (locus YCL011C, strain gbp2, stronger effect = lower value): 0.847 (active); normalized growth (locus YCL016C, strain dcc1, stronger effect = lower value): 0.877 (active); normalized growth (locus YCL029C, strain bik1, stronger effect = lower value): 0.982 (inactive); normalized growth (locus YCL061C, strain MRC1 (second series), stronger effect = lower value): 0.996 (inactive); normalized growth (locus YCL069W, strain vba3, stronger effect = lower value): 0.92 (active); normalized growth (locus YCR088W, strain abp1, stronger effect = lower value): 0.993 (inactive); normalized growth (locus YDL005C, strain med2, stronger effect = lower value): 0.992 (inactive); normalized growth (locus YDL035C, strain GPR1, stronger effect = lower value): 0.906 (inactive); normalized growth (locus YDL040C, strain nat1, stronger effect = lower value): 0.974 (inactive); normalized growth (locus YDL074C, strain BRE1, stronger effect = lower value): 0.848 (inactive); normalized growth (locus YDL101C, strain DUN1, stronger effect = lower value): 0.98 (inactive); normalized growth (locus YDL134C, strain PPH21, stronger effect = lower value): 0.932 (inactive); normalized growth (locus YDL185W, strain tfp1, stronger effect = lower value): 1.01 (inactive); normalized growth (locus YDL192W, strain arf1, stronger effect = lower value): 0.958 (inactive); normalized growth (locus YDR001C, strain nth1, stronger effect = lower value): 0.988 (inactive); normalized growth (locus YDR069C, strain doa4, stronger effect = lower value): 0.728 (active); normalized growth (locus YDR101C, strain arx1, stronger effect = lower value): 1.02 (inactive); normalized growth (locus YDR137W, strain rgp1, stronger effect = lower value): 0.897 (inactive); normalized growth (locus YDR150W, strain NUM1, stronger effect = lower value): 0.978 (inactive); normalized growth (locus YDR159W, strain sac3, stronger effect = lower value): 0.974 (inactive); normalized growth (locus YDR162C, strain NBP2, stronger effect = lower value): 0.908 (inactive); normalized growth (locus YDR195W, strain ref2): 1.04 (inactive); normalized growth (locus YDR297W, strain sur2, stronger effect = lower value): 0.899 (active); normalized growth (locus YDR318W, strain mcm21, stronger effect = lower value): 0.967 (inactive); normalized growth (locus YDR334W, strain swr1, stronger effect = lower value): 0.855 (active); normalized growth (locus YDR335W, strain msn5, stronger effect = lower value): 0.828 (active); normalized growth (locus YDR363W, strain ESC2, stronger effect = lower value): 1.01 (inactive); normalized growth (locus YDR388W, stronger effect = lower value): 0.943 (inactive); normalized growth (locus YDR392W, strain spt3, stronger effect = lower value): 0.781 (inactive); normalized growth (locus YDR502C, strain sam2, stronger effect = lower value): 0.955 (inactive); normalized growth (locus YEL003W, strain gim4, stronger effect = lower value): 0.879 (active); normalized growth (locus YEL037C, strain rad23, stronger effect = lower value): 0.885 (active); normalized growth (locus YEL061C, strain CIN8 (second series), stronger effect = lower value): 0.963 (inactive); normalized growth (locus YEL061C, strain CIN8, stronger effect = lower value): 0.946 (inactive); normalized growth (locus YER002W, strain NOP16, stronger effect = lower value): 1 (inactive); normalized growth (locus YER015W, strain faa2, stronger effect = lower value): 0.817 (active); normalized growth (locus YER016W, strain bim1, stronger effect = lower value): 0.911 (active); normalized growth (locus YER110C, stronger effect = lower value): 1.04 (inactive); normalized growth (locus YER111C, strain swi4, stronger effect = lower value): 0.895 (active); normalized growth (locus YER155C, strain BEM2 (second series), stronger effect = lower value): 0.899 (inactive); normalized growth (locus YER155C, strain BEM2, stronger effect = lower value): 1.02 (inactive); normalized growth (locus YER167W, strain BCK2, stronger effect = lower value): 0.976 (inactive); normalized growth (locus YFR010W, strain ubp6, stronger effect = lower value): 0.9 (active); normalized growth (locus YGL078C, strain dbp3, stronger effect = lower value): 0.999 (inactive); normalized growth (locus YGL086W, strain mad1, stronger effect = lower value): 0.915 (active); normalized growth (locus YGL167C, strain pmr1, stronger effect = lower value): 0.977 (inactive); normalized growth (locus YGL173C, strain kem1, stronger effect = lower value): 0.826 (active); normalized growth (locus YGL227W, strain vid30, stronger effect = lower value): 1 (inactive); normalized growth (locus YGL240W, strain doc1, stronger effect = lower value): 0.997 (inactive); normalized growth (locus YGL248W, strain PDE1, stronger effect = lower value): 0.928 (inactive); normalized growth (locus YGL253W, strain hxk2, stronger effect = lower value): 0.83 (active); normalized growth (locus YGR078C, strain PAC10, stronger effect = lower value): 0.887 (inactive) and 0.991 (inactive); normalized growth (locus YGR135W, strain pre9, stronger effect = lower value): 0.91 (inactive); normalized growth (locus YGR229C, strain SMI1, stronger effect = lower value): 0.542 (active) and 0.965 (inactive); normalized growth (locus YGR252W, strain gcn5, stronger effect = lower value): 0.804 (inactive); normalized growth (locus YHR013C, strain ard1, stronger effect = lower value): 0.796 (active); normalized growth (locus YHR027C, strain rpn1, stronger effect = lower value): 0.807 (active); normalized growth (locus YHR030C, strain SLT2, stronger effect = lower value): 0.951 (inactive) and 0.997 (inactive); normalized growth (locus YHR079C, strain IRE1 (second series), stronger effect = lower value): 1.02 (inactive); normalized growth (locus YHR079C, strain IRE1, stronger effect = lower value): 0.981 (inactive); normalized growth (locus YHR094C, strain hxt1, stronger effect = lower value): 1.04 (inactive); normalized growth (locus YHR129C, strain ARP1, stronger effect = lower value): 0.926 (inactive); normalized growth (locus YHR142W, strain chs7, stronger effect = lower value): 0.735 (active); normalized growth (locus YHR200W, strain rpn10, stronger effect = lower value): 0.941 (inactive); normalized growth (locus YIL066C, strain RNR3, stronger effect = lower value): 0.882 (inactive); normalized growth (locus YIL073C, strain SPO22, stronger effect = lower value): 0.854 (inactive); normalized growth (locus YIL125W, strain kgd1, stronger effect = lower value): 1 (inactive); normalized growth (locus YIR030C, strain dcg1, stronger effect = lower value): 1.03 (inactive); normalized growth (locus YJL092W, strain hpr5, stronger effect = lower value): 0.955 (inactive); normalized growth (locus YJL095W, strain BCK1 (second series), stronger effect = lower value): 0.858 (active); normalized growth (locus YJL095W, strain BCK1, stronger effect = lower value): 0.773 (active) and 0.993 (inactive); normalized growth (locus YJL115W, strain asf1, stronger effect = lower value): 0.962 (inactive); normalized growth (locus YJL129C, strain trk1, stronger effect = lower value): 0.913 (inactive); normalized growth (locus YJL134W, strain LCB3, stronger effect = lower value): 0.988 (inactive); normalized growth (locus YJL154C, strain vps35, stronger effect = lower value): 0.985 (inactive); normalized growth (locus YJL164C, strain tpk1, stronger effect = lower value): 0.868 (active); normalized growth (locus YJL166W, strain qcr8, stronger effect = lower value): 0.913 (inactive); normalized growth (locus YJL168C, strain set2, stronger effect = lower value): 1.02 (inactive); normalized growth (locus YJL187C, strain SWE1 (second series), stronger effect = lower value): 0.895 (inactive); normalized growth (locus YJR043C, strain POL32, stronger effect = lower value): 0.905 (inactive); normalized growth (locus YJR066W, strain TOR1, stronger effect = lower value): 0.931 (inactive); normalized growth (locus YJR075W, strain HOC1, stronger effect = lower value): 0.982 (inactive) and 0.99 (inactive)
